Measurements taken from paper PMC10812921, “Transcriptional Coactivator BOB1 (OBF1, OCA-B) Modulates the Specificity of DNA Recognition by the POU-Domain Factors OCT1 and OCT2 in a Monomeric Configuration”.

target: T1, POU2 (OCT2 POU domain) (human, UniProt P09086 175-386); assay: EMSA-SELEX-seq; no BOB1; 20 mM Tris-HCl pH 7.6, 140 mM NaCl, 10% glycerol, 0.5 mM EDTA, 0.05% Triton X-100, 0.1 mg/mL BSA, 0.1 mg/mL poly(dI-dC), 5 mM DTT, room temperature, 20 min; high values mean tight binding; conditions: protein: recombinant; dsDNA, one strand shown
T1 sequence: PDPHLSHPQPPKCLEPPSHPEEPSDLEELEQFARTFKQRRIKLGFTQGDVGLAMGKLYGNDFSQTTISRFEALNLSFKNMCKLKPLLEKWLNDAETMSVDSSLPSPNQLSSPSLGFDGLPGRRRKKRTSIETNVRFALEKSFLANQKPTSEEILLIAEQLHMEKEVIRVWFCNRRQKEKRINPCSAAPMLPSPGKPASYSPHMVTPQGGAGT
In short: (§1)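 With or without 28 ng coactivator protein, 30 ng of tagged POU-domain protein was combined with 300 ng of a PCR-amplified double-stranded random 35-nt library in 20 μL Tris–HCl pH 7.6 binding buffer for 20 min at RT. The protein came from E. coli BL21 and had been purified under denaturing conditions and renatured. Four rounds of cutting complex bands from native 6% PAGE, elution and PCR amplification preceded Illumina sequencing. The binding preference figure is the percentage of sequenced 8-mers matching a motif pattern.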

Row | Sequence | binding signal
1 | AATAAAAG | 0.121 % of ANNNNAAN 8-mers
2 | AACTAAAA | 0.0478 % of ANNNNAAN 8-mers
3 | AACCAAAG | 0.038 % of ANNNNAAN 8-mers
4 | ACTTCAAC | 0.015 % of ANNNNAAN 8-mers
5 | AGGGGAAG | 0.0673 % of ANNNNAAN 8-mers
6 | ACTAGAAA | 0.0322 % of ANNNNAAN 8-mers
7 | ATTGAAAC | 0.0322 % of ANNNNAAN 8-mers
8 | AACGTAAG | 0.0351 % of ANNNNAAN 8-mers
9 | ATGGGAAT | 0.128 % of ANNNNAAN 8-mers
10 | AATGCAAG | 0.0512 % of ANNNNAAN 8-mers
11 | ATGTGAAT | 0.158 % of ANNNNAAN 8-mers
12 | AATTAAAG | 0.22 % of ANNNNAAN 8-mers
13 | AAAGAAAT | 0.112 % of ANNNNAAN 8-mers
14 | ACTATAAA | 0.0403 % of ANNNNAAN 8-mers
15 | ACTAAAAG | 0.0368 % of ANNNNAAN 8-mers
16 | ACATCAAC | 0.0253 % of ANNNNAAN 8-mers
17 | AAGTAAAA | 0.0967 % of ANNNNAAN 8-mers
18 | ACAATAAT | 0.0978 % of ANNNNAAN 8-mers
19 | ACCAAAAA | 0.0328 % of ANNNNAAN 8-mers
20 | AATCCAAT | 0.0552 % of ANNNNAAN 8-mers

Row | Sequence | binding signal
21 | AGTTAAAT | 0.213 % of ANNNNAAN 8-mers
22 | ACTGCAAA | 0.0397 % of ANNNNAAN 8-mers
23 | AAACGAAT | 0.0783 % of ANNNNAAN 8-mers
24 | ATTTAAAG | 0.185 % of ANNNNAAN 8-mers
25 | AACGGAAG | 0.0259 % of ANNNNAAN 8-mers
26 | AGTAGAAC | 0.0242 % of ANNNNAAN 8-mers
27 | ACCAGAAT | 0.0437 % of ANNNNAAN 8-mers
28 | ATTGCAAT | 0.061 % of ANNNNAAN 8-mers
29 | ATCACAAG | 0.0334 % of ANNNNAAN 8-mers
30 | AGCCTAAG | 0.0207 % of ANNNNAAN 8-mers
31 | ATATGAAG | 0.0823 % of ANNNNAAN 8-mers
32 | ACGCTAAG | 0.0167 % of ANNNNAAN 8-mers
33 | AGGAAAAT | 0.2 % of ANNNNAAN 8-mers
34 | AGCGAAAT | 0.0627 % of ANNNNAAN 8-mers
35 | ATTGAAAT | 0.29 % of ANNNNAAN 8-mers
36 | ATCGAAAG | 0.0288 % of ANNNNAAN 8-mers
37 | AAGGCAAC | 0.0167 % of ANNNNAAN 8-mers
38 | AGATCAAT | 0.0432 % of ANNNNAAN 8-mers
39 | ATAAAAAG | 0.114 % of ANNNNAAN 8-mers
40 | AGAAAAAA | 0.0857 % of ANNNNAAN 8-mers

target: POU1 (OCT1 POU domain);BOB1 (OBF1, OCA-B) (human;human, UniProt P14859;Q16633 260-458;1-256, |); assay: EMSA-SELEX-seq; with BOB1 (ternary complex band); 20 mM Tris-HCl pH 7.6, 140 mM NaCl, 10% glycerol, 0.5 mM EDTA, 0.05% Triton X-100, 0.1 mg/mL BSA, 0.1 mg/mL poly(dI-dC), 5 mM DTT, room temperature, 20 min; high values mean tight binding; conditions: protein: recombinant;recombinant; copies: 1;1; dsDNA, one strand shown
In short: as §1

Row | Sequence | binding signal
41 | AATAAAAG | 0.118 % of ANNNNAAN 8-mers
42 | AACTAAAA | 0.0386 % of ANNNNAAN 8-mers
43 | AACCAAAG | 0.0539 % of ANNNNAAN 8-mers
44 | ACTTCAAC | 0.0121 % of ANNNNAAN 8-mers
45 | AGGGGAAG | 0.0507 % of ANNNNAAN 8-mers
46 | ACTAGAAA | 0.0261 % of ANNNNAAN 8-mers
47 | ATTGAAAC | 0.0406 % of ANNNNAAN 8-mers
48 | AACGTAAG | 0.0336 % of ANNNNAAN 8-mers
49 | ATGGGAAT | 0.0995 % of ANNNNAAN 8-mers
50 | AATGCAAG | 0.0749 % of ANNNNAAN 8-mers
51 | ATGTGAAT | 0.0921 % of ANNNNAAN 8-mers
52 | AATTAAAG | 0.112 % of ANNNNAAN 8-mers
53 | AAAGAAAT | 0.16 % of ANNNNAAN 8-mers
54 | ACTATAAA | 0.041 % of ANNNNAAN 8-mers
55 | ACTAAAAG | 0.0332 % of ANNNNAAN 8-mers
56 | ACATCAAC | 0.0211 % of ANNNNAAN 8-mers
57 | AAGTAAAA | 0.132 % of ANNNNAAN 8-mers
58 | ACAATAAT | 0.0515 % of ANNNNAAN 8-mers
59 | ACCAAAAA | 0.0425 % of ANNNNAAN 8-mers
60 | AATCCAAT | 0.0605 % of ANNNNAAN 8-mers

Row | Sequence | binding signal
61 | AGTTAAAT | 0.217 % of ANNNNAAN 8-mers
62 | ACTGCAAA | 0.0535 % of ANNNNAAN 8-mers
63 | AAACGAAT | 0.0675 % of ANNNNAAN 8-mers
64 | ATTTAAAG | 0.152 % of ANNNNAAN 8-mers
65 | AACGGAAG | 0.0164 % of ANNNNAAN 8-mers
66 | AGTAGAAC | 0.0242 % of ANNNNAAN 8-mers
67 | ACCAGAAT | 0.0293 % of ANNNNAAN 8-mers
68 | ATTGCAAT | 0.0523 % of ANNNNAAN 8-mers
69 | ATCACAAG | 0.0328 % of ANNNNAAN 8-mers
70 | AGCCTAAG | 0.0219 % of ANNNNAAN 8-mers
71 | ATATGAAG | 0.0691 % of ANNNNAAN 8-mers
72 | ACGCTAAG | 0.0242 % of ANNNNAAN 8-mers
73 | AGGAAAAT | 0.507 % of ANNNNAAN 8-mers
74 | AGCGAAAT | 0.0492 % of ANNNNAAN 8-mers
75 | ATTGAAAT | 0.189 % of ANNNNAAN 8-mers
76 | ATCGAAAG | 0.0379 % of ANNNNAAN 8-mers
77 | AAGGCAAC | 0.0195 % of ANNNNAAN 8-mers
78 | AGATCAAT | 0.0355 % of ANNNNAAN 8-mers
79 | ATAAAAAG | 0.0925 % of ANNNNAAN 8-mers
80 | AGAAAAAA | 0.0812 % of ANNNNAAN 8-mers

target: T2, POU2 (OCT2 POU domain);BOB1 (OBF1, OCA-B) (human;human, UniProt P09086;Q16633 175-386;1-256, |); assay: as above; conditions: protein: recombinant;recombinant; copies: 1;1; dsDNA, one strand shown
T2 sequence 1: T1 sequence
T2 sequence 2: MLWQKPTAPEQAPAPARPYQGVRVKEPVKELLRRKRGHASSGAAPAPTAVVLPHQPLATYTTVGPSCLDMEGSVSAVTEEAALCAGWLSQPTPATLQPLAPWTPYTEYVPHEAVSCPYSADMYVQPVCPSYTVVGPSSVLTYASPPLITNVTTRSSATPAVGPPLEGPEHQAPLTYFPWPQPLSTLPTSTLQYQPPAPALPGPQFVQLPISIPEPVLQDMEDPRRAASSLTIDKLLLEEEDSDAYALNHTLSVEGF
In short: as §1

Row | Sequence | binding signal
81 | AATAAAAG | 0.101 % of ANNNNAAN 8-mers
82 | AACTAAAA | 0.0305 % of ANNNNAAN 8-mers
83 | AACCAAAG | 0.0231 % of ANNNNAAN 8-mers
84 | ACTTCAAC | 0.0231 % of ANNNNAAN 8-mers
85 | AGGGGAAG | 0.057 % of ANNNNAAN 8-mers
86 | ACTAGAAA | 0.0305 % of ANNNNAAN 8-mers
87 | ATTGAAAC | 0.0396 % of ANNNNAAN 8-mers
88 | AACGTAAG | 0.0305 % of ANNNNAAN 8-mers
89 | ATGGGAAT | 0.116 % of ANNNNAAN 8-mers
90 | AATGCAAG | 0.0644 % of ANNNNAAN 8-mers
91 | ATGTGAAT | 0.134 % of ANNNNAAN 8-mers
92 | AATTAAAG | 0.121 % of ANNNNAAN 8-mers
93 | AAAGAAAT | 0.0958 % of ANNNNAAN 8-mers
94 | ACTATAAA | 0.0421 % of ANNNNAAN 8-mers
95 | ACTAAAAG | 0.0297 % of ANNNNAAN 8-mers
96 | ACATCAAC | 0.0281 % of ANNNNAAN 8-mers
97 | AAGTAAAA | 0.0693 % of ANNNNAAN 8-mers
98 | ACAATAAT | 0.0528 % of ANNNNAAN 8-mers
99 | ACCAAAAA | 0.0256 % of ANNNNAAN 8-mers
100 | AATCCAAT | 0.0504 % of ANNNNAAN 8-mers

Row | Sequence | binding signal
101 | AGTTAAAT | 0.127 % of ANNNNAAN 8-mers
102 | ACTGCAAA | 0.0264 % of ANNNNAAN 8-mers
103 | AAACGAAT | 0.0792 % of ANNNNAAN 8-mers
104 | ATTTAAAG | 0.0759 % of ANNNNAAN 8-mers
105 | AACGGAAG | 0.0206 % of ANNNNAAN 8-mers
106 | AGTAGAAC | 0.0239 % of ANNNNAAN 8-mers
107 | ACCAGAAT | 0.0363 % of ANNNNAAN 8-mers
108 | ATTGCAAT | 0.0479 % of ANNNNAAN 8-mers
109 | ATCACAAG | 0.0446 % of ANNNNAAN 8-mers
110 | AGCCTAAG | 0.0149 % of ANNNNAAN 8-mers
111 | ATATGAAG | 0.0735 % of ANNNNAAN 8-mers
112 | ACGCTAAG | 0.0231 % of ANNNNAAN 8-mers
113 | AGGAAAAT | 0.347 % of ANNNNAAN 8-mers
114 | AGCGAAAT | 0.0619 % of ANNNNAAN 8-mers
115 | ATTGAAAT | 0.137 % of ANNNNAAN 8-mers
116 | ATCGAAAG | 0.0272 % of ANNNNAAN 8-mers
117 | AAGGCAAC | 0.0264 % of ANNNNAAN 8-mers
118 | AGATCAAT | 0.0578 % of ANNNNAAN 8-mers
119 | ATAAAAAG | 0.0735 % of ANNNNAAN 8-mers
120 | AGAAAAAA | 0.0561 % of ANNNNAAN 8-mers
